Laboratory results from the supplement of paper PMC6555819.

How the values were obtained:
Test in all cases: PBM binding z-score (relative to random genomic background probes); higher = stronger binding; sequences stand for … in GC…GCGATTGACAGCGTAGAATGAAGG
[1] = tested on: FXR:RXRa (NR concentration 270 nM, RXRa partner concentration 90 nM)
Summary of the method: (§1)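 Binding z-scores were set against random background probes. The data came from custom Agilent 4×180K protein-binding microarrays carrying double-stranded probes with 34-nt variable regions, incubated 1 h with ligand-free nuclear receptor dimers. Partner-specific antibodies detected binding, and scanned fluorescence was regression-normalized.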

[2] = tested on: LXRa:RXRa (NR concentration 270 nM, RXRa partner concentration 90 nM)
Summary of the method: as §1

[3] = tested on: LXRa homodimer (NR concentration 270 nM)
Summary of the method: as §1

[4] = tested on: LXRb:RXRa (NR concentration 270 nM, RXRa partner concentration 90 nM)
Summary of the method: as §1

[5] = tested on: LXRb homodimer (NR concentration 270 nM)
Summary of the method: as §1

[6] = tested on: PPARa:RXRa (NR concentration 270 nM, RXRa partner concentration 90 nM)
Summary of the method: as §1

[7] = tested on: PPARg:RXRa (NR concentration 180 nM, RXRa partner concentration 90 nM)
Summary of the method: as §1

[8] = tested on: PPARg:RXRa 270nM:90nM, anti-RXR (NR concentration 270 nM, RXRa partner concentration 90 nM)
Summary of the method: as §1

[9] = tested on: PPARg:RXRa 30nM:10nM, anti-RXR (NR concentration 30 nM, RXRa partner concentration 10 nM)
Summary of the method: as §1

[10] = tested on: PPARg:RXRa 90nM:30nM, anti-RXR (NR concentration 90 nM, RXRa partner concentration 30 nM)
Summary of the method: as §1

Sequence | PBM binding z-score [1] | PBM binding z-score [2] | PBM binding z-score [3] | PBM binding z-score [4] | PBM binding z-score [5] | PBM binding z-score [6] | PBM binding z-score [7] | PBM binding z-score [8] | PBM binding z-score [9] | PBM binding z-score [10]
CCTGCTAGGTCATGGTCAGCTTATCTACAGTATG | 3.54 | 2.53 | 0.0847 | 1.71 | -0.512 | 3.19 | 2.2 | 2.64 | 0.566 | 1.77
TCTCGGAGGACACGAAGGTCCGAGCTTTCCAGAG | 0.324 | -0.29 | -0.723 | -0.734 | -1.4 | 0.0732 | -0.408 | 0.645 | 1.71 | 1.12
ATATGTAGGTTAGCAGGGGTCATTCAGACTAGGC | 5.14 | 5.99 | 4.53 | 5.37 | 1.78 | 5.56 | 6.6 | 5.97 | 3.32 | 5.33
CCTAGCAGGACAGGGTCACTCAAGCATTTCGCTT | 2.28 | 1.99 | -0.28 | 2.4 | -0.799 | 3.41 | 0.993 | 1.68 | -0.413 | 0.404
CATACAGGGTCAGCTAGGCCAGAGCAGGGACGGC | 4.49 | 3.07 | -0.271 | 2.11 | 0.561 | 4.35 | 3.33 | 3.05 | 0.789 | 1.85
ATCGAAAGGTCGACGAGGTGAGCATACACCGTTT | 4.55 | 3.16 | 0.0611 | 2.6 | 0.486 | 4.14 | 2.93 | 3.33 | 0.968 | 2.23
GCTATTAGTTGAAAGGGCAAACGAATGATTCTCG | 0.733 | 0.93 | 0.494 | 1.13 | -0.0679 | 2.7 | 2.92 | 4.48 | 2.73 | 4.34
ACTATTAGTTGAGACGAGTGCAACCGATAGGTTG | -0.26 | -0.238 | -0.221 | -0.356 | -0.0624 | -0.254 | 0.511 | 0.0303 | -0.299 | -0.303
GCTTACGGGTCAAAGGCTATAGCATGAATAGAAT | 5.51 | 3.89 | 0.00427 | 3.82 | 0.0561 | 6.01 | 7.81 | 6.86 | 5.03 | 6.55
TCAGATAGGTAAATGCTAGGTGAAAGTCCGATCT | -0.114 | 0.46 | -0.0618 | 0.329 | -0.66 | 0.824 | 0.231 | 2.17 | 3.59 | 2.99
ACTAGTTGGTCGGCTGAGGTCACACACAATTCGG | 3.37 | 2.69 | 1.73 | 2.93 | 0.679 | 3.59 | 1.43 | 2.08 | 0.45 | 1.51
ACTATTAGTTGAGACGAGGGAAACCGATAGGTTG | 0.194 | 0.0182 | -0.36 | -0.399 | -0.0748 | -0.349 | 0.531 | -0.165 | 0.215 | 0.291
ACCGAAAGGTCGAGGTGAGTATAGAGAAAGGGAA | 4.42 | 3.23 | -0.000757 | 2.69 | 0.235 | 4.71 | 3.28 | 3.78 | 1.22 | 2.51
CCTACTAGGTCAATGGTCAGCTAAAGCAGCTCGC | 3.38 | 2.41 | 0.529 | 1.87 | 0.47 | 4.62 | 8.83 | 7.23 | 6.92 | 7.71
TCATATAGGTAATACAAGTGAAAGTCGGCATCTA | 1.52 | 1.28 | 0.46 | 1.17 | 0.185 | 1.59 | 1.39 | 2.52 | 4.29 | 3.28
GATACAGGGTCAAGGCCAGAGAACGCGTATTGAT | 6.78 | 4.32 | 0.0774 | 3.59 | -0.239 | 5.57 | 5.91 | 5.64 | 2.25 | 4.54
TCTAGTTGGTCAAAGGTTACACACTCGAAATGCG | 2.63 | 3.13 | 1.38 | 3.04 | 0.929 | 5.08 | 9.84 | 8.86 | 8.99 | 9.47
CCTTACGGGTCAAGGTTAAAGCACGGGTGGTACG | 5.62 | 3.83 | 0.272 | 3.14 | 0.0143 | 5.08 | 5.05 | 5.34 | 2.38 | 4.5
TTAGCAAGGTGAGCTGAGGTCGTTGATCCAACTC | 0.796 | 1.32 | -0.635 | 0.393 | -0.992 | 1.72 | -0.0318 | 0.607 | -0.48 | 0.182
TCTAGTTGGTCACGGAGTTCACACACGACGGGTA | 1.65 | 2.17 | 2.34 | 1.88 | 0.263 | 2.63 | 1.88 | 2.66 | 3.07 | 2.99
TTACCAAGGTGAAAGGTCGTAGATGCACGCCTTG | 3.65 | 3.02 | -0.241 | 2.66 | -0.86 | 5.51 | 8.66 | 8.09 | 7.58 | 8.56
ATATGTAGGTTAAGGGTCATTGAGGTTGGTTCGC | 5.02 | 4.71 | 3.01 | 4.45 | 1.6 | 6.56 | 11.9 | 10 | 10.5 | 10.7
CCGAGTAGGTTATGGGGCACTCAGGCAACGGTGA | 0.104 | 0.294 | -0.464 | 0.136 | -0.707 | 2.08 | 3.55 | 4.33 | 2.45 | 4.11
CGAACTAGGGCATGAGTTGATAGCAAATGCCGAT | -0.0776 | -0.357 | -0.246 | -0.279 | -0.828 | 2.34 | 4.14 | 4.13 | 2.03 | 3.43

Sequence | PBM binding z-score [1] | PBM binding z-score [2] | PBM binding z-score [3] | PBM binding z-score [4] | PBM binding z-score [5] | PBM binding z-score [6] | PBM binding z-score [7] | PBM binding z-score [8] | PBM binding z-score [9] | PBM binding z-score [10]
ACAGACAGGTGAGTGAAGGTAGCTCAGCTGGACG | -0.0191 | -0.179 | -0.74 | -0.796 | -0.607 | -0.372 | 0.284 | 0.0552 | -0.201 | -0.0871
CGTCAGAGTTCAAGGTAACGTAACAGAAAGCAGC | 5.49 | 5.11 | 1.85 | 3.2 | 0.38 | 4.54 | 2.92 | 3.58 | 0.864 | 2.39
TAGCCTGGGTCATTCAGGGGCCAGTATAGAAAGC | 3.88 | 2.28 | -0.548 | 2.04 | 0.00492 | 3.65 | 2.29 | 2.38 | 0.19 | 1.47
CCTACTGGGCCAAAGGTCATTGAGTCCAATGCTC | 4.97 | 5.37 | 3.87 | 4.99 | 0.584 | 6.7 | 11.6 | 9.86 | 10.1 | 10.7
CATACAGGGTCAGCTAGGCCAGAGTCGGGACGGC | 4.49 | 3.06 | -0.0518 | 1.97 | 0.537 | 4.21 | 3.11 | 3.03 | 0.551 | 1.92
CGTTCAAGGTCAGAGAGGTCAGTGAATGCCGAGT | 6.69 | 5.26 | 3.71 | 4.58 | 0.61 | 5.27 | 4.38 | 4.69 | 1.58 | 3.31
ACAGACAGGTGAGTGAAGGTAAATCAGCTGGACG | 0.263 | -0.325 | -0.654 | -0.138 | -0.427 | -0.1 | 0.739 | -0.481 | -0.0948 | -0.384
TTACCAAGGTGAGGGTCGTTGATCCCTCTGTAGA | 1.32 | 0.898 | -0.621 | 0.915 | -0.774 | 1.88 | 0.82 | 2.03 | 0.53 | 1.46
CCTACTCGGCCAAGGTCATTGATCAGTCAAAGCA | 3.57 | 3.69 | 2.12 | 3.18 | 0.93 | 3.52 | 1.32 | 2.35 | 0.335 | 1.69
AATACAGGGTCACTAGGCCAGAGTAGGTACGAAT | 6.37 | 5.07 | 0.678 | 3.95 | 0.879 | 6.03 | 8.23 | 6.72 | 3.56 | 5.66
GCTATTAGTTGAAAGGGCAACCGGATGATTCTCG | 0.785 | 0.839 | 0.362 | 0.759 | -0.334 | 2.31 | 2.78 | 4.56 | 2.87 | 4.49
ATATGTAGGTTAGCTGGTGTCATTCAGACTAGGC | 0.789 | 1.83 | -0.106 | 0.765 | 0.392 | 2.74 | 3.47 | 2.8 | 0.962 | 2.2
TTTAGCAGGCCAGAGGGTCACTCAAGAGGTACGG | 0.67 | 0.761 | -0.56 | 1.09 | -0.78 | 2.32 | 2.08 | 2.99 | 1.1 | 2.42
TCGATTAGGTTACCAATGGGGCATTCAGCTTTCT | 0.297 | 1.49 | -0.396 | 1.29 | -0.254 | 1.21 | -0.163 | 1.5 | 2.68 | 2.26
GCTGCTAGGTCAACTGATGCTCAGCTAAAGCTCG | 4.03 | 2.63 | -0.106 | 1.88 | -0.349 | 3.79 | 2.66 | 3.35 | 0.299 | 2.26
ATACCAAGGTGATCCTGAGGTCGTTGATACTAAC | 2.37 | 2.1 | 0.935 | 1.98 | 0.354 | 2.1 | 0.744 | 0.547 | 0.147 | 0.197
TTACCAAGGAGAAGGTCGTTGATCCCTCTGTAGA | 1.21 | 1.19 | -0.0479 | 0.995 | -0.829 | 1.18 | 0.529 | 2.23 | 1.24 | 1.77
ATATGTAGGTTAAGGGTCATTCCGGTTGGTTCGC | 5.44 | 4.91 | 3.25 | 4.19 | 1.33 | 6.67 | 11.4 | 9.69 | 10.2 | 11.1
CAAACTAGGTCAACGGTCAAAGTCGAGCCAACCA | 5.58 | 4.31 | 2.25 | 3.09 | 0.978 | 6.16 | 11 | 9.5 | 8.86 | 11
AGTCAAAGTACATCTAGGTAACGTAAGATATGCT | -0.254 | -0.258 | -0.145 | -0.0982 | -0.223 | 0.359 | 1.35 | 0.631 | 0.46 | 0.326
GCAGATAGGTAATACAAGGTGAAAGTCCGATTGT | 1.42 | 2.24 | 0.134 | 0.475 | -0.791 | 1.04 | 0.544 | 0.592 | 0.199 | 0.421
TCATATAAGTAAATGCTAGGTGAAAGTCCGATCT | 1.12 | 1.03 | 0.543 | 0.645 | 0.419 | 1.3 | 0.711 | 2.49 | 4.34 | 3.6
CCTTACGCGTCACTGACAGGTTATAGCATTTGGA | 0.188 | 0.449 | 0.568 | 0.697 | 0.644 | 0.558 | 0.31 | 0.128 | 0.0399 | 0.241
CGTCCCAGGTCAAGGTCAGTGAAAGAGACTCGAA | 6.02 | 4.67 | 1.45 | 3.68 | 0.553 | 5 | 4.32 | 4.51 | 1.14 | 3.02
